Values joined by “and” are separate entries in the source; they are usually repeats but may differ in a detail not shown here. Equal entries are not always repeated. Results filed as inconclusive are left out. Active and inactive are the calls of the source. Calls follow the shape of the dose curve; as a rule, active = well fitted curve in the direction sought with a large enough effect; inconclusive = small, poorly fitted or top-dose-only effect, or another doubt; inactive = no such curve, though single readings can be large; an effect the other way counts as inactive or inconclusive.
Key:
HaCat [1] = assay: Cytotoxic Profiling of Annotated Libraries Using Quantitative High-Throughput Screening (AID 1296008); conditions: Five cell lines viability, CellTiter-Glo ATP luminescence, 48-72 h; max response: stronger effect = lower value; also: nearly all actives have a fitted effect of over 60% in size
Summary of the method: (§1)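 Cytotoxicity was measured as CellTiter-Glo ATP luminescence, read after 10 min at room temperature. Compound treatment of the cells lasted 48 or 72 hr at 37 degrees Celsius in a qHTS format.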

KB-3-1 = assay: as above; conditions: Five cell lines viability, CellTiter-Glo ATP luminescence, 48-72 h; max response: stronger effect = lower value
Summary of the method: as §1

NIH3T3 [2] = assay: as above; conditions: Five cell lines viability, CellTiter-Glo ATP luminescence, 48-72 h; max response: stronger effect = lower value
Summary of the method: as §1

CRL-7250 = normal cell line; assay: qHTS assay to identify novel small-molecules to repurpose for Merkel cell carcinoma treatment (AID 1296009); conditions: MCC and control cell lines, CellTiter-Glo viability, 72 h; at 44.8 µM (top of the series) unless noted; also: nearly all actives have a fitted effect of over 60% in size; also: potency is read from the fitted curve at half-maximal effect
Summary of the method: (§2)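 Cell viability measured by CellTiter-Glo following 72 hr compound treatment at 37 degree celsius, with NPC and MIPE libraries tested in 8- and 11-point concentration series.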

MCC-13 = assay: as above; conditions: MCC and control cell lines, CellTiter-Glo viability, 72 h; series mostly up to 46 µM
Summary of the method: as §2

MCC-26 = assay: as above; conditions: MCC and control cell lines, CellTiter-Glo viability, 72 h; series mostly up to 46 µM
Summary of the method: as §2

MKL-1 = assay: as above; conditions: MCC and control cell lines, CellTiter-Glo viability, 72 h; series mostly up to 46 µM
Summary of the method: as §2

MKL-2 = assay: as above; conditions: MCC and control cell lines, CellTiter-Glo viability, 72 h; series mostly up to 46 µM
Summary of the method: as §2

NIH3T3 [3] = assay: as above; conditions: MCC and control cell lines, CellTiter-Glo viability, 72 h; at 44.8 µM (top of the series) unless noted
Summary of the method: as §2

UISO = assay: as above; conditions: MCC and control cell lines, CellTiter-Glo viability, 72 h; series mostly up to 46 µM
Summary of the method: as §2

WaGa = assay: as above; conditions: MCC and control cell lines, CellTiter-Glo viability, 72 h; series mostly up to 46 µM
Summary of the method: as §2

C33A = assay: Primary qHTS to identify gynecologic anti-cancer compounds using libraries of approved drugs and bioactive compounds (AID 1345084); conditions: Gynecologic cancer cell panel viability, ATPlite luminescence, 48 h; series mostly up to 57.5 µM; also: nearly all actives have a fitted effect of over 55% in size
Summary of the method: (§3)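 Five-concentration response, 48 h; readout is ATP-driven luciferase luminescence.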

CAOV3 = assay: as above; conditions: Gynecologic cancer cell panel viability, ATPlite luminescence, 48 h; series mostly up to 57.5 µM
Summary of the method: as §3

CASKI = assay: as above; conditions: Gynecologic cancer cell panel viability, ATPlite luminescence, 48 h; series mostly up to 57.5 µM
Summary of the method: as §3

Es-2 = assay: as above; conditions: Gynecologic cancer cell panel viability, ATPlite luminescence, 48 h; series mostly up to 57.5 µM
Summary of the method: as §3

HeLa = assay: as above; conditions: Gynecologic cancer cell panel viability, ATPlite luminescence, 48 h; series mostly up to 57.5 µM
Summary of the method: as §3

Hek293T [4] = assay: as above; conditions: Gynecologic cancer cell panel viability, ATPlite luminescence, 48 h, control line for the selectivity index; series mostly up to 57.5 µM
Summary of the method: as §3

JEG-3 = assay: as above; conditions: Gynecologic cancer cell panel viability, ATPlite luminescence, 48 h; series mostly up to 57.5 µM
Summary of the method: as §3

HACAT [5] = assay: qHTS assay to identify novel small-molecules to repurpose for Merkel cell carcinoma treatment (AID 1296009); conditions: MCC and control cell lines, CellTiter-Glo viability, 72 h; at 44.8 µM (top of the series) unless noted; also: nearly all actives have a fitted effect of over 60% in size; also: potency is read from the fitted curve at half-maximal effect
Summary of the method: as §2

HEK293T [6] = assay: as above; conditions: MCC and control cell lines, CellTiter-Glo viability, 72 h; at 44.8 µM (top of the series) unless noted
Summary of the method: as §2
% is scaled to controls: 0 for no effect and ±100 for the full control effect.

Cc1cc(O)ccc1Cl
inactive: max response (HaCat [1]) 2.83% | max response (KB-3-1) -3.49% | outcome (NIH3T3 [2]) | outcome (CRL-7250) | Potency (MCC-13) | Potency (MCC-26) | Potency (MKL-1) | Potency (MKL-2) | outcome (NIH3T3 [3]) | Potency (UISO) | Potency (WaGa) | Potency (C33A) | Potency (CAOV3) | Potency (CASKI) | Potency (Es-2) | Potency (HeLa) | Potency (Hek293T [4]) | Potency (JEG-3)

CC(C)N[C@@H]1CCn2c(=O)[nH]c3cccc(c32)[C@@H]1O
inactive: max response (HaCat [1]) -2.4% | max response (KB-3-1) 6.91% | max response (NIH3T3 [2]) -1.8% | outcome (CRL-7250) | Potency (MCC-13) | Potency (MCC-26) | Potency (UISO)

O=[N+]([O-])c1ccc([As](=O)(O)O)cc1
active: Potency (MKL-2) 8.41 µM
inactive: outcome (HaCat [1]) | max response (KB-3-1) -9.29% | outcome (NIH3T3 [2]) | outcome (CRL-7250) | outcome (HACAT [5]) | outcome (HEK293T [6]) | Potency (MCC-13) | Potency (MCC-26) | Potency (MKL-1) | outcome (NIH3T3 [3]) | Potency (UISO) | Potency (WaGa) | Potency (C33A) | Potency (CAOV3) | Potency (CASKI) | Potency (Es-2) | Potency (HeLa) | Potency (Hek293T [4]) | Potency (JEG-3)

C1CCC(NC2CCCCC2)CC1
inactive: max response (HaCat [1]) 3.35% | max response (KB-3-1) 6.25% | max response (NIH3T3 [2]) -2.97% | outcome (CRL-7250) | Potency (MCC-13) | Potency (MCC-26) | Potency (MKL-1) | Potency (MKL-2) | Potency (UISO) | Potency (WaGa) | Potency (C33A) | Potency (CAOV3) | Potency (CASKI) | Potency (Es-2) | Potency (HeLa) | Potency (Hek293T [4]) | Potency (JEG-3)

CCNC(=O)CC1N=C(c2ccc(Cl)cc2)c2cc(OC)ccc2-n2c(C)nnc21 (stereo unspecified)
inactive: max response (HaCat [1]) -4.28% and 0.244% and -23.7% | max response (KB-3-1) -3.15% | outcome (KB-3-1) | max response (NIH3T3 [2]) 4.41% | outcome (NIH3T3 [2]) | outcome (HEK293T [6]) | Potency (MCC-13) | Potency (MCC-26) | Potency (MKL-1) | outcome (NIH3T3 [3]) | Potency (UISO) | Potency (C33A) | Potency (CAOV3) | Potency (CASKI) | Potency (Es-2) | Potency (HeLa) | Potency (Hek293T [4]) | Potency (JEG-3)

CCN1C[C@]2(OC(=O)c3ccccc3NC(C)=O)CC[C@H](OC)[C@@]34[C@H]5CC6[C@@H](OC)C[C@](O)(C(C[C@@H]23)[C@@H]14)[C@@]5(O)[C@@H]6OC
inactive: outcome (HaCat [1]) | outcome (KB-3-1) | outcome (NIH3T3 [2]) | outcome (CRL-7250) | outcome (HACAT [5]) | Potency (MCC-13) | Potency (MCC-26) | Potency (MKL-1) | Potency (MKL-2) | outcome (NIH3T3 [3]) | Potency (UISO) | Potency (WaGa)

O=C(NCC1CCOCC1)c1cnc(Nc2ccc(Cl)cc2Cl)nc1C(F)(F)F
inactive: max response (HaCat [1]) -8.57% and -14.9% | max response (KB-3-1) -20.4% | outcome (KB-3-1) | max response (NIH3T3 [2]) -3.44% and -3.65% | Potency (MCC-13) | Potency (MCC-26) | Potency (MKL-1) | Potency (MKL-2) | Potency (UISO) | Potency (WaGa) | Potency (C33A) | Potency (CAOV3) | Potency (CASKI) | Potency (Es-2) | Potency (HeLa) | Potency (Hek293T [4]) | Potency (JEG-3)

Cc1ccccc1-n1c(Cn2ncc3c(N)ncnc32)nc2cccc(C)c2c1=O
active: Potency (MCC-13) 13.2 µM | Potency (UISO) 1.32 µM
inactive: outcome (HaCat [1]) | outcome (KB-3-1) | max response (NIH3T3 [2]) 1.98% | outcome (NIH3T3 [2]) | outcome (CRL-7250) | outcome (HACAT [5]) | outcome (HEK293T [6]) | Potency (MKL-2) | outcome (NIH3T3 [3]) | Potency (C33A) | Potency (CAOV3) | Potency (CASKI) | Potency (Es-2) | Potency (HeLa) | Potency (Hek293T [4]) | Potency (JEG-3)

c1cc2c(cc1[C@H]1OC[C@H]3[C@H]1CO[C@H]3c1ccc3c(c1)OCO3)OCO2
inactive: outcome (HaCat [1]) | max response (KB-3-1) 6.13% | outcome (NIH3T3 [2]) | outcome (HACAT [5]) | outcome (HEK293T [6]) | Potency (MCC-13) | Potency (MCC-26) | Potency (MKL-1) | Potency (MKL-2) | outcome (NIH3T3 [3]) | Potency (UISO) | Potency (WaGa)

CCOC(=O)c1cncn1[C@H](C)c1ccccc1
inactive: outcome (HaCat [1]) | max response (KB-3-1) 6.23% | outcome (NIH3T3 [2]) | outcome (HACAT [5]) | outcome (HEK293T [6]) | Potency (MCC-13) | Potency (MCC-26) | Potency (MKL-1) | Potency (MKL-2) | outcome (NIH3T3 [3]) | Potency (UISO) | Potency (WaGa)

CC[N+]1(CCOC(=O)C(O)(c2ccccc2)c2ccccc2)CCCCC1
inactive: outcome (HaCat [1]) | max response (KB-3-1) 1.27% | outcome (NIH3T3 [2]) | outcome (HACAT [5]) | outcome (HEK293T [6]) | Potency (MCC-13) | Potency (MCC-26) | Potency (MKL-1) | Potency (MKL-2) | outcome (NIH3T3 [3]) | Potency (UISO) | Potency (WaGa) | Potency (C33A) | Potency (CAOV3) | Potency (CASKI) | Potency (Es-2) | Potency (HeLa) | Potency (Hek293T [4]) | Potency (JEG-3)

CC(=O)Nc1ccc(OC[C@](C)(O)C(=O)Nc2ccc([N+](=O)[O-])c(C(F)(F)F)c2)cc1
inactive: max response (HaCat [1]) -8.66% and -10.1% | max response (KB-3-1) -13.4% and 7.92% | max response (NIH3T3 [2]) 2.34% | outcome (NIH3T3 [2]) | outcome (HEK293T [6]) | Potency (MCC-13) | Potency (MCC-26) | Potency (MKL-1) | Potency (MKL-2) | outcome (NIH3T3 [3]) | Potency (UISO) | Potency (WaGa) | Potency (C33A) | Potency (CAOV3) | Potency (CASKI) | Potency (Es-2) | Potency (HeLa) | Potency (Hek293T [4]) | Potency (JEG-3)

COc1cccc2c1[C@]13CCN(CC4CC4)[C@H](C2)[C@]1(OC)CCC(=O)C3
inactive: outcome (HaCat [1]) | max response (KB-3-1) 7.72% | max response (NIH3T3 [2]) 3.8% | outcome (CRL-7250) | outcome (HACAT [5]) | outcome (HEK293T [6]) | Potency (MCC-13) | Potency (MCC-26) | Potency (MKL-1) | Potency (MKL-2) | Potency (UISO) | Potency (WaGa)
